About 83,000 compounds went through this panel and 20% of them were active in at least one assay; those are over-represented in the sample as a whole.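 Testing used 96-well plates and a 48-hour single-concentration exposure. Example: -40 means 40% of the starting cells died.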 Values without a mark were called inactive. Calls of active or inactive are those of the source. Rule for the calls: active = growth percent below 10; inactive = the rest.
Experiments:
Assay in all cases: NCI-60 one-dose screen, 48 h (100 = growth as untreated, 0 = no growth, -100 = all killed)
Conditions in all cases: 10 µM unless noted
DU-145 prostate = tested on: DU-145 prostate
K-562 leukemia = tested on: K-562 leukemia
MALME-3M melanoma = tested on: MALME-3M melanoma
MDA-MB-231 breast = tested on: MDA-MB-231 breast
RXF 393 renal = tested on: RXF 393 renal
SF-268 CNS = tested on: SF-268 CNS
SF-295 CNS = tested on: SF-295 CNS
SF-539 CNS = tested on: SF-539 CNS
UACC-257 melanoma = tested on: UACC-257 melanoma
HCT-15 colon = tested on: HCT-15 colon
HT29 colon = tested on: HT29 colon
SNB-75 CNS = tested on: SNB-75 CNS
SNB-19 CNS = tested on: SNB-19 CNS
U251 CNS = tested on: U251 CNS
PC-3 prostate = tested on: PC-3 prostate
SK-MEL-5 melanoma = tested on: SK-MEL-5 melanoma
UACC-62 melanoma = tested on: UACC-62 melanoma
LOX IMVI melanoma = tested on: LOX IMVI melanoma
SK-MEL-28 melanoma = tested on: SK-MEL-28 melanoma

Row | Compound | growth (DU-145 prostate) | growth (K-562 leukemia) | growth (MALME-3M melanoma) | growth (MDA-MB-231 breast) | growth (RXF 393 renal) | growth (SF-268 CNS) | growth (SF-295 CNS) | growth (SF-539 CNS) | growth (UACC-257 melanoma) | growth (HCT-15 colon) | growth (HT29 colon) | growth (SNB-75 CNS) | growth (SNB-19 CNS) | growth (U251 CNS) | growth (PC-3 prostate) | growth (SK-MEL-5 melanoma) | growth (UACC-62 melanoma) | growth (LOX IMVI melanoma) | growth (SK-MEL-28 melanoma)
1 | NS(=O)(=O)c1ccc(Nc2nc(Nc3ccccc3)nc3nnc(SCC(=O)NC4CCCCC4)n23)cc1 | 106% | 94.1% | 101% | 95% | 126% | 106% | 105% | 96.1% | 104% | 104% | 113% | 115% | 101% | 104% | 98.5% | 105% | 92.3% | 101% | 105%
2 | CCN1CCN(Cc2ccc(C(=O)Nc3ccc(C)c(Oc4ccc(-c5[nH]nc6ncnc(N)c56)cc4)c3)cc2C(F)(F)F)CC1 | 98.6% | 3.44% (active) | 22.8% | 82.7% | 44.3% | 90.5% | 78.8% | 55.6% | 71.9% | 68.6% | 17% | 95.8% | 101% | 89.4% | 70.7% | 76.1% | 89.1% | 57.2% | 75.4%
3 | N=c1c2cc(-c3ccccc3)oc2ncn1/N=C/c1ccc(Br)cc1 | 50.9% | 80% | 16.3% | 93.4% | 86.6% | 68.9% | 84.2% | 74.2% | 89.8% | 57.9% | 102% | 58% | 74.9% | 45.9% | 75.3% | 97.1% | 90.4% | 45.3% | 77.8%
4 | CS(=O)(=O)c1ncc(-c2ccccc2)cn1 | 104% | 93.3% | 104% | 99.8% | 106% | 101% | 107% | 94.4% | 89.7% | 89.1% | 105% | 110% | 98.1% | 99.3% | 100% | 93% | 89% | 84.6% | 98%
5 | C#Cc1nc(C(=O)NCCC(=O)Nc2ccc(NC(=O)c3ccc(/C=C/C(=O)c4nccn4C)cc3)cc2)cs1 | 21.1% | 8.97% (active) | 6.41% (active) | 5.11% (active) | 45.8% | 33.4% | 55.6% | -89.4% (active) | 78.5% | 16.7% | 2.68% (active) | 56.6% | 35.1% | 3.44% (active) | 42.5% | 87% | 38.6% | -90.1% (active) | 84.8%
6 | O=S(=O)(NCCCNc1nccc(-c2[nH]c(-c3ccccc3)nc2-c2ccc(Cl)c(O)c2)n1)c1ccc(Br)cc1 | 47.7% | 18.9% | 2.55% (active) | 43.4% | -6.2% (active) | 37.9% | 2.98% (active) | 46.7% | 16.7% | 13.9% | 39.7% | 73.6% | 49% | 30.7% | 27.1% | 0.46% (active) | 13.2% | 21.6% | 17.3%
7 | O=C(Nc1cccc(C(F)(F)F)c1)c1cc(-c2ccc(F)cc2F)ccc1O | 18.9% | 11.1% | -10.2% (active) | 3.11% (active) | -25.9% (active) | 16.5% | -23.1% (active) | 10.4% | -8.74% (active) | 8.57% (active) | 74.1% | -0.914% (active) | 11.4% | 10.4% | 7.15% (active) | -66% (active) | 2.01% (active) | 0.316% (active) | 24.6%
8 | O=S(=O)(NCCCNc1nccc(-n2cnc3ccccc32)n1)c1ccc(C(F)(F)F)cc1 | 94.5% | 67.6% | 98.4% | 83.1% | 105% | 86.8% | 81.2% | 87.9% | 97.8% | 81.8% | 96.3% | 87.2% | 94.2% | 90.8% | 66.7% | 58.8% | 62% | 85.6% | 103%
9 | Oc1ccc(CSc2nnc(-c3ccc(Cl)cc3)n2-c2ccccc2)c2cccnc12 | 38.8% | 22.1% | 29.6% | 58.5% | 56.3% | 30.7% | 4.65% (active) | 22% | 29.3% | 14.4% | 92.7% | 16.6% | 13.3% | 3.32% (active) | 19.1% | 5.67% (active) | 9.41% (active) | 29.5% | 42.4%
10 | Clc1cccc(/C=N/Nc2nc(N/N=C/c3cccc(Cl)c3Cl)nc(N3CCCCC3)n2)c1Cl | 73.4% | 78.1% | 92.5% | 84.2% | 112% | 86.4% | 92.7% | 84.3% | 100% | 65.5% | 84.3% | 104% | 95.4% | 52.9% | 70.1% | 94.2% | 89.8% | 68.3% | 97.7%
11 | COc1ccc(N2CCN(C3=C(Cl)C(=O)C(C)=C(C)C3=O)CC2)cc1 | 108% | 83.1% | 110% | 88.2% | 153% | 105% | 108% | 105% | 102% | 110% | 120% | 107% | 99.1% | 100% | 92.3% | 97.6% | 88.5% | 91.4% | 118%
12 | NC(=O)c1c(NC(=O)c2ccccc2C(F)(F)F)sc2c1CCC(=O)C2 | 81.2% | 11.7% | 15% | 16.2% | 41.7% | 24.6% | 73% | 5.83% (active) | 10.6% | 10.7% | 18.7% | 44.8% | 20.8% | 14.3% | 17.5% | -59.5% (active) | 10.4% | 19.7% | 42.4%
13 | C=C1CC[C@@H]2[C@](C)(CO)[C@H](O)CC[C@@]2(C)[C@@H]1C/C(O)=C1\CCOC1=O | 102% | 73.1% | 105% | 110% | 123% | 98.8% | 103% | 108% | 93.1% | 90.9% | 96.5% | 96.4% | 97.9% | 88.2% | 99.7% | 101% | 88.9% | 72.9% | 108%
14 | Cc1ccc(-n2cc(/C=N/NC(=O)c3nc(N)n[nH]3)c(-c3ccc(S(C)(=O)=O)cc3)n2)cc1 | 100% | 52.7% | 85.3% | 96% | 117% | 99.4% | 104% | 99.7% | 99.3% | 86.4% | 105% | 92.2% | 97.4% | 101% | 96.8% | 103% | 88.5% | 90.2% | 101%
15 | COc1ccc(N2C(=O)c3cc(Cl)ccc3NC2SCc2ccccc2)cc1 (stereo not drawn) | 106% | 88.9% | 99.2% | 85.1% | 101% | 98.3% | 102% | 98.7% | 97.7% | 82% | 84.1% | 94.9% | 95.7% | 99.4% | 84.8% | 102% | 70.3% | 94.8% | 99.2%
16 | CS(=O)(=O)c1ccc(-c2nn(-c3ccccc3)cc2/C=N/NC(=O)c2nc(N)n[nH]2)cc1 | 90% | 59.4% | 90% | 98.4% | 117% | 103% | 103% | 99.3% | 98.3% | 88.9% | 101% | 103% | 101% | 101% | 100% | 98.6% | 90.8% |  | 108%
